A selection: hits, their analogues and other compounds. The true share with any hit is near 4.5%.
BJeLR viability: BJeLR cell viability loss; BJeLR (HRASV12) viability, CellTiter-Glo ATP luminescence, 48 h; 0.17% of 300,000 active; inhibition, % (no concentration beside the values); in the data active means inhibition above about 50%; inconclusive means no clear call, values can overlap the other calls
PrP 5UTR inh: inhibition of PrP 5' UTR reporter expression; inhibition, % (no concentration beside the values); cell-based PrP 5' UTR mRNA reporter, plate reader; AID 488862; 0.35% of 340,000 active; in the data active means inhibition above about 52%; further: 0 = median of the neutral control wells
PrPC surface inh: reduces human prion protein on the cell surface | 0.43% of 370,000 active | cell surface PrPC, TR-FRET read-out | inhibition, % at 13.8 µM; in the data active means inhibition above about 24%; further: 0% = median of the test wells and 100% = reference compound wells
FBA Mtb inh: inhibits M. tuberculosis FBA enzyme | AID 588726 | 2.3% of 360,000 active | inhibition, % at 1 µM | purified M. tuberculosis FBA, fluorescence read-out; in the data active means inhibition above about 27%;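 further: 0% = vehicle and 100% = reference inhibitor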
Target sequence (P9WQA3 whole entry, looked up): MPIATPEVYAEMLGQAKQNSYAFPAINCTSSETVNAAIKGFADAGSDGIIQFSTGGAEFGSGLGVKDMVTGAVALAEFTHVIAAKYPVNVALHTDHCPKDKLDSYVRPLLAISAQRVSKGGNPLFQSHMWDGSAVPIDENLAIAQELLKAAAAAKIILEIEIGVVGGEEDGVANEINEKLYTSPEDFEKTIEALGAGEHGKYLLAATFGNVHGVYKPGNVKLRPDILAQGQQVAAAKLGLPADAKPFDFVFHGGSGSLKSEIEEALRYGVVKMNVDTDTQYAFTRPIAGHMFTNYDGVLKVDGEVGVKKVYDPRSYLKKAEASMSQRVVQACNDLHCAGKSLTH
PfHsp40 rescue: restores yeast growth despite PfHsp40 toxicity; S. cerevisiae expressing PfHsp40, growth rescue, ATP luminescence; growth rescue, % at 12.5 µM; 0.68% of 340,000 active; in the data active means growth rescue above about 28%, passing the limit was not always enough; inconclusive means no clear call, values can overlap the other calls;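 further: yeast W303a lacking pdr1 and pdr3 grown in galactose medium; growth measured after three days at 30 °C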
GDH-TPI counter: inhibits GDH-TPI coupling enzymes, artifact for Mtb FBA screen; GDH-TPI coupled enzyme counterscreen, NADH absorbance; inhibition, % at 4.8 µM; 1.2% of 360,000 active; in the data active means inhibition above about 30%;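 further: 0% = DMSO wells and 100% = wells lacking the enzyme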
An asterisk follows results filed as active; ? = inconclusive; · = no result shown; ! = not confirmed by another sample.

SMILES	BJeLR viability	PrP 5UTR inh	PrPC surface inh	FBA Mtb inh	PfHsp40 rescue	GDH-TPI counter
C=C(C)/C=C1/CN(Cc2ccc3c(c2)OCO3)C(=N)N1C(=O)OCc1ccccc1	·	·	-11	·	·	·
COc1ccc(-c2c(C#Cc3ccsc3)c3cc(-c4ccc5c(c4)OCCO5)ccc3n2C)cc1	·	-14	-8	19	1	42*
COc1ccc(CNn2c(-c3cccc(C)c3)nc3ccccc3c2=O)cc1OC	-10	4	-4	0	-1	12
C#CCCCN([C@@H](CC(C)C)C(=O)OC)S(=O)(=O)c1ccc(F)cc1Br	·	·	4	·	·	·
CCCCOc1cccc(-c2cc(C(=O)NNC(=S)NCC)c3ccccc3n2)c1	17	-26	-1	3	47*	-11
Cc1cc2cc3c(=O)[nH]c(=O)cc-3n(CC(O)C(O)C(O)CO)c2cc1C (stereo unspecified)	·	·	-42	-5	·	13
COc1cccc(C(=O)N/N=C/C(Br)=C/c2ccccc2)c1	-13	-11	5	2	-1	40*
Cn1c(NNC(=O)/C=C/c2ccc3c(c2)OCO3)cc(=O)n(C)c1=O	8	-11	-5	10	0	39*
COc1ccccc1CN(Cc1cc2cc(C)cc(C)c2[nH]c1=O)Cc1nnnn1CC1CCCO1 (stereo unspecified)	-10	7	-2	5	2	9
COC(=O)[C@]12C[C@H](CC(=O)NCc3ccccc3)C(=O)N(Cc3cccc4ccccc34)C1=C[C@H](C1CCCC1)O[C@@H]2C	·	·	16	·	·	·
COc1ccc2nc(/N=C(\N)NC(=O)N3c4ccccc4Sc4ccccc43)nc(C)c2c1	6	-28	-1	8	1	2
COc1cc(/C=N/Nc2ncnc3sc4c(c23)CCC4)ccc1O	11	-1	-5	0	0	47*
COc1cc(/C=C2\SC(=O)N(c3ccc(O)cc3)C2=O)cc(OC)c1OC	-2	-27	-5	-3	1	48*
Cc1ccsc1C(=O)N1CCC1(C)C(=O)NS(=O)(=O)c1ccc(Br)cc1 (stereo unspecified)	·	·	-4	0	·	2
COc1ccc(-c2ccc(C(=O)NCc3ccccc3)c3occc23)c(C)c1	·	·	12	22	·	4
O=C(NC1CCCC1)c1ccc(COc2ccccc2)o1	·	·	-1	·	·	·
CCOc1cc(/C=N/NC(=O)C(=O)N/N=C/c2ccc(O)c(OCC)c2)ccc1O	7	-20	-7	-3	-1	51*
Clc1ccc([C@H]2OC[C@@]3(CNCc4ccccc4)CS[C@H](c4ccc(Cl)cc4)N23)cc1	·	·	9	·	·	·
O=C(/C=C/c1ccccc1Cl)c1ccc(O)cc1	8	-30	-1	-3	?	35*
Cc1ccc(/C=N/Nc2nc(Cl)c(Cl)cc2Cl)s1	-2	-108	9	1	0	31*
CCC(=O)Nc1nc(C)c(-c2csc(Nc3ccccn3)n2)s1	-13	-77	-5	5	1	40*
Cc1c(C(=O)NCc2cccnc2)sc2nc(-c3ccc(F)cc3)cn12	8	-24	12	5	0	7
O=C(N/N=C\c1cccc([N+](=O)[O-])c1O)C1COc2ccccc2O1 (stereo unspecified)	13	-12	-6	-4	42*	8
CNC[C@H]1OCc2cnnn2CCCC(=O)N([C@@H](C)CO)C[C@@H]1C	·	·	3	·	·	·
COCCN1C=C(C(=O)OC)C(c2ccccc2C(F)(F)F)C(C(=O)OC)=C1	-6	-11	8	155*	0	9
SMILES	BJeLR viability	PrP 5UTR inh	PrPC surface inh	FBA Mtb inh	PfHsp40 rescue	GDH-TPI counter
COC[C@H]1CCCN1c1cccc2c1S(=O)(=O)N(C1CC1)CCCO2	·	·	-6	·	·	·
O=C(CN1c2ccccc2Sc2ccccc21)NNC(=S)Nc1ccc(Cl)cc1Cl	4	-25	0	-1	0	19
COc1ncnc2c1ncn2CCCN1CCN(c2ccccn2)CC1	·	·	-3	1	·	9
CCCc1nc2ccccc2c(=O)n1/N=C/c1ccc(O)cc1	-6	-24	-4	-2	0	35*
CC(=O)c1cccc(N/C=C\C(=O)c2ccc(C)cc2)c1	-3	-57	7	2	27*	29
O=[N+]([O-])c1cc([N+](=O)[O-])c(N2CCCCCC2)cc1NCCO	5	-41	-10	-6	-1	34*
COc1ccc(-c2cc(-c3ccccc3)c(C#N)c(=S)[nH]2)cc1	1	-14	2	1	-1	0
COC(=O)c1sc(-c2ccc(Cl)cc2)cc1NC(=O)COCC(=O)O	-4	-23	-16	14	0	35*
O=S(=O)(c1cccc(Cl)c1)N1CCN(S(=O)(=O)c2ccc3c(c2)OCCO3)CC1	·	-38	-1	-3	43*	-14
Cc1ccc(S(=O)(=O)c2ccc([N+](=O)[O-])o2)cc1	·	-20	82*	0	265*	-8

From PubChem BioAssay
